Here are results for 30 compounds from PubChem BioAssay AID720706 (Broad Institute, 2013).

Each structure is given as a SMILES string. “And” between values parts separate entries of the source, which are not always exact repeats. Identical values can stand only once. Screen size: about 350,000 compounds; about 5,500 (1.6%) were called active.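 The calls were made as follows: active = significant combined selectivity score with lowered wild-type GFP, culture density cut under 30%, mutant RFP and density less affected; inactive = any of these conditions unmet.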 Many of the other results were omitted from the sample, so actives are more common in it than they were.

The experiment is described as follows: reduced GFP signal of wild-type E. coli, primary screen, bacterial rRNA inhibitor project, GFP/RFP fluorescence, OD600, single point (AID 720706). As to conditions: E. coli WT GFP vs humanized-ribosome RFP mutants, 24 h; GFP signal change (wild-type ribosome): stronger effect = lower value, DMSO median 0, no signal -100; OD600 change: measured here: OD600 growth, DMSO median 0, no signal -100; RFP signal change: measured here: RFP humanized mutant strains, DMSO median 0, no signal -100, concentration not given here.
On to `CSc1ccccc1OCc1cc(C(=O)N(C)CCc2c(C)n[nH]c2C)no1`, for which the GFP signal change (wild-type ribosome) is -27.9% (inactive), the OD600 change is -25.7% and the RFP signal change was -4.44%.
On the same counts, the results for `Oc1ccc(/C=N/N(Cc2ccccc2)c2ccccc2)cc1` are -13.9% (inactive), -1.62% and 0.2%.
Take `COc1ccccc1CN1[C@H](CO)[C@H](c2ccccc2)C12CN(C(=O)c1ccccn1)C2`: the GFP signal change (wild-type ribosome) was -7.66% (inactive), the OD600 change is -1.5% and the RFP signal change is 11%.
On the same counts, the results for `CC(C)(C)NC(=O)NC(=O)COC(=O)Cc1c(F)cccc1Cl` are -13.1% (inactive), -4.75% and 3.43%.
As for `C[C@@H]1CN([C@H](C)CO)C(=O)c2cccc(NC(=O)C3CC3)c2O[C@@H]1CN(C)C(=O)Nc1ccccc1`, the GFP signal change (wild-type ribosome) was 4.57% (inactive), the OD600 change was 10.7% and the RFP signal change is -0.0555%.
Turning to `CC(C)NC(=O)Nc1ccc2c(c1)C(=O)N([C@@H](C)CO)C[C@H](C)[C@H](CN(C)C(=O)Nc1ccc(F)cc1)OCCCC[C@@H](C)O2`, the GFP signal change (wild-type ribosome) was 9.43% (inactive), the OD600 change was found to be 11.5% and the RFP signal change is -1.2%.
For the compound `CC(NC(=O)Nc1cccc([N+](=O)[O-])c1)c1ccc2c(c1)OCO2` (stereo not given), the GFP signal change (wild-type ribosome) was -34.5% (active), the OD600 change is -26.4% and the RFP signal change was -5.09%.
For the compound `COc1ccccc1C1CCN(C(=S)Nc2ccc(Br)cc2)CC1`, the GFP signal change (wild-type ribosome) is -36.8% (active), the OD600 change is -23.8% and the RFP signal change stood at -10.2%.
On the same counts, the results for `CN1c2ccc(-c3ccc(C#N)cc3)cc2[C@@H]2[C@@H](CCN2C(=O)C2CCCCC2)[C@H]1CO` are -6.99% (inactive), -10.9% and 6.2%.
For the compound `COCC(=O)N1CCC2(CC1)CN(Cc1ccccc1Cl)[C@H](CO)c1c2c2ccc(OC)cc2n1C`, the GFP signal change (wild-type ribosome) was 5.11% (inactive), the OD600 change is -2.87% and the RFP signal change was 0.0355%.
Take `Cc1cccc(CN2CCN(C3CN(Cc4cn(Cc5ccccc5F)nn4)S(=O)(=O)C3)CC2)c1` (stereo not given): the GFP signal change (wild-type ribosome) was 6% (inactive), the OD600 change is 11% and the RFP signal change is -3.05%.
As for `C=CCC1(C#N)C(=S)NC(C)=C(C(=O)OCC)C1c1ccccc1` (stereo not given), the GFP signal change (wild-type ribosome) is -26.3% (active), the OD600 change was -19.2% and the RFP signal change amounted to -3.7%.
Regarding `CCCNC(=O)C[C@@H]1CC[C@H]2[C@@H](COc3ccc(NC(=O)C4CCCC4)cc3C(=O)N2C)O1`, the GFP signal change (wild-type ribosome) is 2.97% (inactive), the OD600 change was 3.62% and the RFP signal change is 0.145%.
As to `CNC(=O)c1ccsc1NC(=O)c1ccc(S(=O)(=O)N2CCc3ccccc32)cc1`, the GFP signal change (wild-type ribosome) is -14% (active), the OD600 change was -3.21% and the RFP signal change is -0.575%.
`O=C(NCCc1csc(-c2ccccc2)n1)c1ccccc1F`: the GFP signal change (wild-type ribosome) is -24.5% (active), the OD600 change was -9.12% and the RFP signal change is 10.4%.
For `COC(=O)c1ccc(COC(=O)CNC(=O)c2cccc(OC)c2)o1` the same measures were 3.46% (inactive), 11.4% and -1.13%.
Consider `C/C=C/c1ccc2c(c1)[C@H]1[C@H](CCN1S(=O)(=O)c1cn(C)cn1)[C@H](CO)N2`, for which the GFP signal change (wild-type ribosome) is 13.7% (inactive), the OD600 change is 27.2% and the RFP signal change was 4.63%.
As for `CC(C)c1ccc(NC(=O)C2CCCN(S(=O)(=O)c3cccnc3)C2)cc1` (stereo not given), the GFP signal change (wild-type ribosome) was -15.6% (inactive), the OD600 change was -14.1% and the RFP signal change is -1.15%.
On to `C[C@@H]1CN([C@@H](C)CO)C(=O)CCCn2nncc2CO[C@H]1CN(C)Cc1ccc(C(F)(F)F)cc1`, for which the GFP signal change (wild-type ribosome) was -3.59% (inactive) and 7.37% (inactive); the OD600 change is -1.83% and 9.18%; the RFP signal change is 2.44% and -0.538%.
As to `CC(C)NC(=O)Nc1ccc2c(c1)C(=O)N([C@@H](C)CO)C[C@@H](C)[C@H](CN(C)Cc1ccc(Cl)c(Cl)c1)O2`, the GFP signal change (wild-type ribosome) is -11.4% (inactive), the OD600 change is -58.1% and the RFP signal change worked out at 26%.
Consider `COc1ccc2c3c(n(C)c2c1)[C@H](CO)N(C(=O)c1ccc(F)cc1)CC31CCN(C(C)=O)CC1`, for which the GFP signal change (wild-type ribosome) is -0.941% (inactive), the OD600 change is 9.11% and the RFP signal change is -3.57%.
For the compound `O=C(NCCCN1CCOCC1)c1ccc([N+](=O)[O-])cc1[N+](=O)[O-]`, the GFP signal change (wild-type ribosome) is 7.34% (inactive), the OD600 change was 6.35% and the RFP signal change amounted to -0.35%.
On to `CCc1nnc(NC(=O)C2CCN(C(=O)c3ccccc3C)CC2)s1`, for which the GFP signal change (wild-type ribosome) was 6.89% (inactive), the OD600 change is 6.36% and the RFP signal change was 0.577%.
As to `O=C(c1ccc(F)cc1)N1CC(=O)N2[C@@H](CO)[C@H](c3ccc(C4=CCCC4)cc3)[C@@H]2C1`, the GFP signal change (wild-type ribosome) was 4.17% (inactive), the OD600 change was 4.94% and the RFP signal change was -0.136%.
For `COc1ccccc1CNC(=O)C[C@@H]1CC[C@@H]2[C@@H](COc3ccc(NC(=O)Nc4ccc(F)c(F)c4)cc3C(=O)N2C)O1`, the GFP signal change (wild-type ribosome) is -9.44% (inactive), the OD600 change is -10.3% and the RFP signal change is -1.71%.
Turning to `CC(C)NC(=O)Nc1ccc2c(c1)C(=O)N([C@@H](C)CO)C[C@@H](C)[C@H](CN(C)C)OCCCC[C@H](C)O2`, the GFP signal change (wild-type ribosome) was 4.43% (inactive), the OD600 change is 12.9% and the RFP signal change was -2.38%.
For `COc1ccc(S(=O)(=O)Nc2ccc3c(c2)CC(=O)N([C@H](C)CO)C[C@H](C)[C@@H](CN(C)C(=O)NC(C)C)O3)cc1` the same measures were 1.06% (inactive), 6.54% and -0.682%.
As to `Cc1ccc(-c2cnc3c(c2)C(=O)N([C@H](C)CO)C[C@H](C)[C@@H](CN(C)S(C)(=O)=O)O3)cc1`, the GFP signal change (wild-type ribosome) is 2.09% (inactive), the OD600 change was 1.04% and the RFP signal change was 1.43%.
For `CSCC[C@H](NC(=O)N1CCn2c1nc1ccccc12)C(=O)NCc1ccc2c(c1)OCO2` the same measures were -1.83% (inactive), -3.03% and 3.82%.
On to `C[C@H]1CN([C@@H](C)CO)C(=O)c2cc(NS(C)(=O)=O)ccc2O[C@@H]1CN(C)S(=O)(=O)c1ccc(Cl)cc1`, for which the GFP signal change (wild-type ribosome) is 2.05% (inactive), the OD600 change came out at 0.615% and the RFP signal change is 0.846%.
